High-throughput results deposited in PubChem BioAssay by National Center for Advancing Translational Sciences (NCATS).
Pf growth 48h: P. falciparum growth inhibition at 48 hours (one generation); P. falciparum luciferase growth in erythrocytes, 48 h; Potency, µM (titrated, usually from 28.7 µM), for the others: at the highest dose activity change, negative = inhibition, most hits filed as inhibitors; 310,000 tested, 5.9% active; AID 504832
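Luciferase-expressing P. falciparum in infected erythrocytes (2% hematocrit, 0.1% parasitemia final) in RPMI 1640/0.5% Albumax were exposed to compound for 48 hours at 37 C, 5% CO2; growth read as luminescence.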
Pf growth 96h: P. falciparum growth inhibition at 96 hour, primary screen for plastid delayed-death inhibitors; P. falciparum luciferase reporter growth, 96 h; Potency, µM (doses to about 28.7 µM), without a hit: at the highest dose activity change, negative = inhibition, hits mostly inhibitors; 320,000 tested, 6.9% active; AID 504834
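P. falciparum expressing integrated firefly luciferase grown in erythrocytes (2% hematocrit, 0.05% parasitemia final) with compounds for 96 hours at 37 C, 5% CO2. Growth inhibition read as loss of luminescence after adding luciferase detection reagent.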
VACV Venus inh: vaccinia inhibition (Venus reporter). Vaccinia virus Venus reporter expression, fluorescence. Potency, µM (doses to about 36.5 µM), for the others: top-dose activity change, negative = inhibition, usual class: inhibitors. 330,000 tested, 0.46% active. AID 720580; calls by dose curve; tested in A549 cells; note: nearly all actives have a fitted effect of over 30% in size
AMA1-RON2 inh: inhibitors of Plasmodium falciparum AMA1-RON2 interaction; Potency, µM (titrated, usually from 58.2 µM), without a hit: at the highest dose activity change, negative = inhibition, actives largely listed as inhibitors; 360,000 tested, 0.2% active; AlphaScreen AMA1-biotinylated RON2 peptide binding; AID 720542;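 note: 0% = vehicle wells and -100% = peptide control; nearly all actives have a fitted effect of over 45% in size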
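AMA1 (3D7) with his tag at 25 nM final met compounds first, then biotinylated RON2 peptide at 25 nM; detection used donor plus acceptor beads, 10 µg/mL apiece, read by AlphaScreen after 30 min at room temperature.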
VACV mCherry inh: vaccinia inhibition (mCherry reporter) | Vaccinia virus mCherry reporter infection, fluorescence | Potency, µM (series often up to 36.5 µM), inactives show top-dose activity change, negative = inhibition, actives largely listed as inhibitors | 310,000 tested, 0.63% active | AID 720579; calls by dose curve; tested in A549 cells; note: nearly all actives have a fitted effect of over 35% in size
An asterisk follows results filed as active; i = inactive; u = inconclusive; x = no result given; ! = a repeat was not active; [ ] = another dose, or the depositor's remark. Rows were chosen to be rich in hits. Some 8.7% of all compounds tested hit in one or more screens of this group. Unless noted, calls come from the whole dose curve; as a rule, active = well fitted curve in the direction sought with a large enough effect; inconclusive = small, poorly fitted or top-dose-only effect, or another doubt; inactive = no such curve, though single readings can be large; an effect the other way counts as inactive or inconclusive. Unless noted, % is set by controls: 0 for no effect and ±100 for the full control effect; potency is the fitted concentration of half-maximal effect.

SMILES	Pf growth 48h	Pf growth 96h	VACV Venus inh	AMA1-RON2 inh	VACV mCherry inh
Cn1c2ccccc2c2nnc(SCc3nnc(-c4ccccc4)o3)nc21	9%	4.1µM*	x	x	x
CCN1CCN(Cc2cc(=O)oc3ccc(C)cc23)CC1	2%	24%	5%	-2%	25%
CCOc1ccc(N2C(=O)C3ON(c4ccccc4)C(c4cccs4)C3C2=O)cc1 (stereo unspecified)	12µM*	68%	-11%	-11%	-1%
Cc1ccc(CNC(=O)c2ccc(-n3cnc4cccnc43)cc2)cc1	x	x	-1%	x	-15%
COc1ccccc1Nc1nnc(SCC(=O)NC2CCCC2)s1	12µM*	9.3µM*	x	7%	x
CCOc1ccc(S(=O)(=O)NCCC(=O)N2CC=C(c3ccccc3)CC2)cc1	9.3µM*	u	x	11%	x
CN(CCO)c1cc(NCCCN2CCC(Cc3ccccc3)CC2)c2nonc2c1[N+](=O)[O-]	10µM*	-7%	2%	4%	-11%
Cn1c(=O)c2nc(Cl)c(-c3ccccc3)nc2n(C)c1=O	4.1µM*	u	0%	7%	0%
COc1ccc(CNC(=O)C(=O)NCC(c2ccco2)S(=O)(=O)c2cccs2)cc1 (stereo unspecified)	x	x	-16%	x	-16%
CCC(=O)Nc1cccc(C2=NOC3(C2)C[C@H](C(N)=O)N(C(=O)c2ccc(Cl)cc2)C3)c1 (stereo partly specified)	u	-15%	-8%	11%	i
CCOC(=O)Cc1csc(NC(=S)NC(=O)c2ccccc2)n1	u	34%	x	59%	x
COc1ccc(/C=C\C(=O)O[C@@H]2C(O)C(O[C@@H]3OC(C)[C@H](O[C@@H]4OCC(O[C@H]5O[C@H](CO)[C@@H](O)C(O)C5O)C(O)C4O)C(O)C3O)[C@H](OC(=O)[C@]34CCC(C)(C)C[C@@H]3C3=CCC5[C@@]6(C)CC(O)C(O[C@@H]7OC(CO)C(O)[C@H](O)[C@H]7O)[C@@](C)(C(=O)O)C6CC[C@@]5(C)[C@]3(CO)CC4)O[C@H]2C)cc1 (stereo partly specified)	x	x	11µM*	7%	u
COCCCNC(=O)C1CCN(c2nc3ccc(C)cc3[nH]2)CC1	x	x	-13%	x	-10%
CS(=O)(=O)c1cccc(-c2nnc(NC(=O)c3ccc4c(c3)OCCO4)o2)c1	x	x	-5%[7.34 µM]	x	-8%[7.34 µM]
CCC1CN(C(=O)N2CCC(C(=O)NCc3ccccc3OC)CC2)c2cc(C)ccc2O1 (stereo unspecified)	u	u	x	0%	x
CCO[C@H]1OC(C(=O)N2CCN(Cc3ccc4c(c3)OCO4)CC2)=C[C@@H](c2ccc(C(F)(F)F)cc2)[C@@H]1CCCO	u	1.5µM*	u	-8%	i
C=CCn1cc(CN2CCC(C(=O)Nc3cccc(-c4cccc(F)c4)c3)CC2)c(C)n1	15µM*	u	u	-6%	u
CC(=O)N1c2ccc(C)cc2C(c2ccccc2)CC1C (stereo unspecified)	7.4µM*	u	-22%	11%	u
COc1ccc(C(=O)N2CCCC2=O)cc1	19%	13µM*!	-9%	0%	-21%
Cc1ccc(S(=O)(=O)Nc2cc3c(C(=O)Nc4ccccc4)c(C)oc3c3ccccc23)cc1	u	1.7µM*	7%	10%	-9%
COc1cccc(OCCNc2cc(N3CCCCC3)ccc2[N+](=O)[O-])c1	u	u	-14%	-30%	-18%
COc1ccc(NC(=O)CSC2=Nc3ccccc3C3=NC(CCC(=O)NCc4ccc(F)cc4)C(=O)N23)cc1Cl (stereo unspecified)	x	x	-3%	x	-9%
COCCn1c(C)cc(O)c(C(c2ccccc2OC)N2CCCCC2)c1=O (stereo unspecified)	x	x	-6%	x	-10%
Cc1ccc(-n2[nH]c3c4c(ccc3c2=O)C(=O)c2ccccc2C4=O)cc1	23%	30%	7%	-7%	-6%
Cc1ccc(/C=C/C(=O)c2c(C)cc(C)[nH]c2=O)cc1	u	u	x	4%	x
SMILES	Pf growth 48h	Pf growth 96h	VACV Venus inh	AMA1-RON2 inh	VACV mCherry inh
COc1ccc(N=C2SC(C(=O)Nc3ccc(C(=O)O)cc3)CC(=O)N2Cc2cccs2)cc1 (stereo unspecified)	u	7.4µM*	-15%	-8%	i
COc1ccc(-c2nn(-c3ccccc3)cc2/C=N/NC(=O)c2cccc(S(=O)(=O)Nc3ccccc3OC)c2)cc1	3.3µM*	2.3µM*	-16%	24%	-15%
Cc1ccc(-c2noc(CN(C3CCCCC3)S(=O)(=O)c3ccc(F)cc3)n2)cc1	x	x	-16%	x	-8%
CN1CCN(S(=O)(=O)c2cccc(C(=O)Nc3sccc3C(N)=O)c2)CC1	13µM*	u	x	-9%	x
CCOc1ccccc1NC(=O)Cn1c(=O)n(-c2ccccc2)c(=O)c2c1c1cc(C)ccc1n2C	x	x	0%	x	-1%
O=C1N(Cc2cccnc2)C[C@@H]2C[C@@H](c3cccc(OC4CCCC4)c3)N3CCC[C@@]123	8.3µM*	42%	-9%	-2%	-4%
CCC1CCCCN1S(=O)(=O)c1ccc(N2CCCCS2(=O)=O)cc1 (stereo unspecified)	x	x	4%	x	17%
COc1cc(/C=N/Nc2nc(-c3ccc(S(=O)(=O)N(C)C)cc3)cs2)ccc1O	2.1µM*	8.3µM*	x	22%	x
Cn1nc(C(F)(F)F)c(-c2cccc(C(F)(F)F)c2)c1NC(=O)Nc1ccc(F)cc1	0.93µM*	1.3µM*	-9%	-3%	i
O=C(CSc1nc2c([nH]c3ccccc32)c(=O)n1-c1cccc(C(F)(F)F)c1)N1CCCC1	x	x	9%	x	12%
COCCCNc1ncnc2c1c(-c1ccccc1)cn2-c1ccc(C)c(Cl)c1	x	x	-9%	x	-5%
CN1CCN(S(=O)(=O)c2cnccc2N2CCN(c3cccc(Cl)c3)CC2)CC1	2.6µM*	2.6µM*	-29%	-5%	u
Cc1ccc(NCC(=O)N/N=C\c2ccc([N+](=O)[O-])o2)cc1	u	5.2µM*	u	u	11µM*
CC(C)COc1ccc(C(=O)NCC2(N3CCN(C)CC3)CCCCC2)cc1	x	x	-21%	x	-19%
O=C1c2cc(F)ccc2-n2c1nc1ccccc1c2=O	0.033µM*	0.029µM*	0%	5%	-26%
COc1ccccc1Cn1c(=O)c2ccccc2n2c(Sc3ncnc4sccc34)nnc12	u	17%	x	-11%	x
CC(C)Cn1c(SC(C)C(=O)Nc2ccc3c(c2)OCCO3)nc2ccccc2c1=O (stereo unspecified)	u	x	-9%	-11%	-5%
O=C(Nc1ccc(N2CCN(C(=O)c3ccco3)CC2)cc1)c1ccc(Br)cc1	u	u	x	-8%	x
Fc1ccc(C2C3=C(Nc4ncnn42)c2ccccc2OC3c2ccncc2)cc1 (stereo unspecified)	x	21%	-8%	8%	-12%
